In PubChem BioAssay AID1159580 (chemical genetic matrix, 2015):
Among all 5,500 compounds or so, about 2,000 (36%) were called active. About 18% were inconclusive and are not listed. Rule as the data show it: active = normalized growth mostly below about 0.91 (no sharp cut-off); inconclusive = no clear call, values can overlap the other calls; inactive = mostly above about 0.92. This is one part of the list.

Experiment: chemical genetic growth profiling, strain panel (AID 1159580);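 also: tested at 20 µM; growth read once vehicle control cultures reached saturation at 30 °C; 1 = growth at the plate median or of vehicle wells; lower values mean less growth of the strain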
Conditions: S. cerevisiae deletion strains, growth OD

Measured: normalized growth

O=S(=O)(O)O
inactive: locus YAL021C, strain ccr4, stronger effect = lower value 0.973 | locus YAL026C, strain drs2, stronger effect = lower value 0.983 | locus YAL030W, strain snc1, stronger effect = lower value 0.985 | locus YBL061C, strain skt5, stronger effect = lower value 0.975 | locus YBR009C, strain hhf1, stronger effect = lower value 0.991 | locus YBR023C, strain chs3, stronger effect = lower value 0.98 | locus YBR171W, strain sec66, stronger effect = lower value 0.961 | locus YBR231C, strain swc5, stronger effect = lower value 0.976 | locus YBR279W, strain paf1, stronger effect = lower value 0.985 | locus YCL011C, strain gbp2, stronger effect = lower value 0.965 | locus YCL016C, strain dcc1, stronger effect = lower value 0.981 | locus YCL061C, strain MRC1, stronger effect = lower value 0.993 | locus YCL069W, strain vba3, stronger effect = lower value 0.969 | locus YCR088W, strain abp1, stronger effect = lower value 0.956 | locus YDL005C, strain med2, stronger effect = lower value 0.954 | locus YDL040C, strain nat1, stronger effect = lower value 0.988 | locus YDR001C, strain nth1, stronger effect = lower value 0.987 | locus YDR069C, strain doa4, stronger effect = lower value 0.964 | locus YDR137W, strain rgp1, stronger effect = lower value 1.01 | locus YDR159W, strain sac3, stronger effect = lower value 0.985 | locus YDR195W, strain ref2 1 | locus YDR297W, strain sur2, stronger effect = lower value 0.976 | locus YDR334W, strain swr1, stronger effect = lower value 0.976 | locus YDR335W, strain msn5, stronger effect = lower value 0.978 | locus YDR392W, strain spt3, stronger effect = lower value 0.914 | locus YEL003W, strain gim4, stronger effect = lower value 0.988 | locus YEL037C, strain rad23, stronger effect = lower value 0.969 | locus YEL061C, strain CIN8 (second series), stronger effect = lower value 0.971 | locus YER015W, strain faa2, stronger effect = lower value 0.975 | locus YER016W, strain bim1, stronger effect = lower value 0.983 | locus YER111C, strain swi4, stronger effect = lower value 0.967 | locus YER155C, strain BEM2 (second series), stronger effect = lower value 0.976 | locus YFR010W, strain ubp6, stronger effect = lower value 0.973 | locus YGL167C, strain pmr1, stronger effect = lower value 0.973 | locus YGL173C, strain kem1, stronger effect = lower value 0.962 | locus YGL227W, strain vid30, stronger effect = lower value 0.961 | locus YGL240W, strain doc1, stronger effect = lower value 0.982 | locus YGL253W, strain hxk2, stronger effect = lower value 0.969 | locus YHR013C, strain ard1, stronger effect = lower value 0.96 | locus YHR027C, strain rpn1, stronger effect = lower value 0.978 | locus YHR030C, strain SLT2, stronger effect = lower value 1.04 | locus YHR079C, strain IRE1, stronger effect = lower value 1.06 | locus YHR142W, strain chs7, stronger effect = lower value 0.961 | locus YJL092W, strain hpr5, stronger effect = lower value 0.95 | locus YJL095W, strain BCK1 (second series), stronger effect = lower value 0.981 | locus YJL095W, strain BCK1, stronger effect = lower value 1.06 | locus YJL115W, strain asf1, stronger effect = lower value 0.981 | locus YJL129C, strain trk1, stronger effect = lower value 0.961 | locus YJL154C, strain vps35, stronger effect = lower value 0.977 | locus YJL164C, strain tpk1, stronger effect = lower value 0.983 | locus YJL166W, strain qcr8, stronger effect = lower value 0.977 | locus YJL187C, strain SWE1, stronger effect = lower value 0.981 | locus YJR066W, strain TOR1, stronger effect = lower value 0.967 | locus YKL160W, strain elf1, stronger effect = lower value 0.987 | locus YKR026C, strain gcn3, stronger effect = lower value 0.975 | locus YKR091W, strain srl3, stronger effect = lower value 0.977 | locus YLL001W, strain dnm1, stronger effect = lower value 0.992 | locus YLL026W, stronger effect = lower value 0.966 | locus YLL041C, strain sdh2, stronger effect = lower value 0.988 | locus YLR027C, strain aat2, stronger effect = lower value 0.985 | locus YLR113W, strain HOG1, stronger effect = lower value 0.992 | locus YLR221C, strain rsa3, stronger effect = lower value 0.979 | locus YLR258W, strain gsy2, stronger effect = lower value 0.98 | locus YLR262C, strain YPT6 (second series), stronger effect = lower value 1 | locus YLR320W, strain mms22, stronger effect = lower value 0.969 | locus YLR342W, strain FKS1, stronger effect = lower value 0.955 | locus YLR357W, strain rsc2, stronger effect = lower value 0.951 | locus YLR370C, strain arc18, stronger effect = lower value 0.965 | locus YLR384C, strain iki3, stronger effect = lower value 0.977 | locus YML120C, strain ndi1, stronger effect = lower value 0.979 | locus YMR058W, strain fet3, stronger effect = lower value 0.985 | locus YMR125W, strain sto1, stronger effect = lower value 0.944 | locus YMR129W, stronger effect = lower value 0.99 | locus YMR205C, strain PFK2, stronger effect = lower value 0.976 | locus YMR231W, strain pep5, stronger effect = lower value 0.956 | locus YNL071W, strain lat1, stronger effect = lower value 0.959 | locus YNL183C, strain NPR1, stronger effect = lower value 0.986 | locus YNL209W, strain ssb2, stronger effect = lower value 0.975 | locus YNL248C, strain rpa49, stronger effect = lower value 0.978 | locus YNL322C, strain KRE1 (second series), stronger effect = lower value 0.966 | locus YNR049C, strain mso1, stronger effect = lower value 0.983 | locus YOR001W, strain rrp6, stronger effect = lower value 0.964 | locus YOR070C, strain gyp1, stronger effect = lower value 0.974 | locus YOR080W, strain dia2, stronger effect = lower value 0.968 | locus YOR083W, strain WHI5, stronger effect = lower value 0.986 | locus YOR106W, strain vam3, stronger effect = lower value 0.934 | locus YOR231W, strain MKK1, stronger effect = lower value 1.02 | locus YOR265W, strain rbl2, stronger effect = lower value 0.981 | locus YOR270C, strain vph1, stronger effect = lower value 1 | locus YOR290C, strain snf2, stronger effect = lower value 0.982 | locus YPL051W, strain arl3, stronger effect = lower value 0.981 | locus YPL078C, strain atp4, stronger effect = lower value 0.982 | locus YPL106C, strain sse1, stronger effect = lower value 0.946 | locus YPL240C, strain hsp82, stronger effect = lower value 0.957 | locus YPL256C, strain CLN2, stronger effect = lower value 1.06
